In PubChem BioAssay (NCI):
About 83,000 compounds went through this panel and 20% of them were active in at least one assay; those are over-represented in the sample as a whole.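 The test compound was applied at a single concentration to cells in 96-well plates for 48 hours, and percent growth was recorded.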 Unmarked numbers belong to inactive results. The source made the active and inactive calls. How the source made its calls: active means growth percent below 10; inactive means the rest.

Experiments:
Experiment in all cases: NCI-60 one-dose screen, 48 h (100 = growth as untreated, 0 = no growth, -100 = all killed)
Settings in all cases: 10 µM unless noted
[1] = tested on: SK-MEL-2 melanoma
[2] = tested on: EKVX NSCLC
[3] = tested on: SN12C renal
[4] = tested on: UO-31 renal
[5] = tested on: TK-10 renal
[6] = tested on: ACHN renal
[7] = tested on: CAKI-1 renal
[8] = tested on: CCRF-CEM leukemia
[9] = tested on: MOLT-4 leukemia
[10] = tested on: A498 renal

SMILES	growth [1]	growth [2]	growth [3]	growth [4]	growth [5]	growth [6]	growth [7]	growth [8]	growth [9]	growth [10]
COc1cc2nc(-c3ccc(C(F)(F)F)cc3)cc(OCCCN3CCOCC3)c2cc1OC	47.4%	61.6%	41.3%	33%	96.6%	34.3%	-13.1% (active)	37.5%	44.9%	–
N#Cc1c(-c2ccccc2)nc2c(c(-c3ccccc3)nn2-c2ccccc2)c1-c1ccc(O)cc1	72.7%	45.2%	61.9%	27.9%	21.7%	42.3%	–	22.1%	–	-1.01% (active)
O=S(=O)(NCCNc1nccc(-c2c(-c3cccc(F)c3)nc3sccn23)n1)c1ccc(Cl)cc1	79.8%	66.3%	48.7%	23.8%	88.5%	35.7%	–	50.4%	46.8%	–
C#CCNC(=O)[C@]1(C)CC[C@]2(C)CC[C@@H]3C(=CC[C@H]4[C@@]3(C)CC[C@H]3C(C)(C)C(=O)CC[C@]43C)[C@@H]2C1	96.2%	100%	97.9%	80.5%	86.4%	98%	83.1%	69.4%	93.1%	–
COc1cc(/C=C/c2cc(O)c(C(C)=O)c(O)c2)cc2c1O[C@]1(C)CC[C@@H](O)C(C)(C)[C@H]1C2	31.4%	90.7%	82.5%	29.7%	94.7%	65%	–	37.6%	–	–
CCCCCN1C=C/C(=C\C(=O)N2CCCc3ccccc32)c2ccccc21	90.9%	76.4%	89.9%	75.5%	105%	106%	–	69.7%	–	–
CN1CCN(C(=O)[C@]23CCC(C)(C)C[C@H]2C2=CC[C@@H]4[C@@]5(C)C/C(=C/c6cccnc6)C(=O)C(C)(C)[C@@H]5CC[C@@]4(C)[C@]2(C)CC3)CC1	81.5%	78.8%	57.8%	38.6%	89.5%	66%	–	33.3%	20.5%	–
O=S(=O)(NCCNc1nccc(-c2c(-c3cccc(F)c3)nc3sccn23)n1)c1ccc(Br)cc1	71.7%	59.5%	42.9%	21.2%	68.8%	30.2%	–	51%	35.7%	–
Cc1ccc(/C=N/NC(=O)CSc2nc3ccccc3c(=O)n2Cc2ccc(S(N)(=O)=O)cc2)cc1	94%	90.8%	97.3%	80.8%	106%	100%	–	87.8%	86.8%	–
OCc1cnccc1NCCCOc1ccccc1	107%	105%	94.3%	87.9%	92.5%	108%	–	88.8%	96.6%	91.9%
COc1cc2oc(-c3cccc(C(=O)Nc4ccccc4)c3)cc(=O)c2c(O)c1OC	65%	97.9%	74.8%	59.7%	60.8%	58%	–	100%	99.7%	–
CCN1C(=O)N(CC)C2Nn3c(s/c(=C\c4ccc(OC)cc4)c3=O)=NC21 (stereo not given)	51.9%	82.2%	62.6%	48.6%	11.2%	42.7%	–	53.2%	–	-2.46% (active)
CN(C)c1ccc(C2C(C#N)=C(/N=C/c3ccccc3)Oc3c2ccc2ccccc32)cc1 (stereo not given)	70.8%	73.4%	78%	50.6%	144%	71.6%	–	66.7%	67.7%	–
CC1(C)NCCC[C@]2(C)[C@H]3CC(=O)[C@H]4[C@@H]5C[C@](C)(CO)CC[C@]5(C)CC[C@@]4(C)[C@]3(C)CC[C@@H]12	99.5%	96.9%	101%	95.5%	100%	102%	–	93.1%	67%	100%
NCCCCCCNc1cc(-c2cccc(OC(F)(F)F)c2)nc2ccc(N3CCCC3)cc12	-63.6% (active)	65.4%	-20.1% (active)	-91.5% (active)	-44.4% (active)	-16.6% (active)	–	-32.2% (active)	-20.7% (active)	–
COc1cccc(-c2nc3occn3c2-c2ccnc(NCCNS(=O)(=O)c3ccc(C(F)(F)F)cc3)n2)c1	98.2%	84.3%	88.6%	66.1%	116%	80.9%	–	92.1%	75.3%	–
CC/C(=C\c1ccc(OC)cc1)C(=O)c1ccc(OC)cc1	96%	103%	91.8%	81.1%	91.9%	96.9%	–	45.6%	91.5%	103%
O=C1/C=C/[C@@H](O)[C@@H]2C[C@@H](O)C[C@H]2/C=C/CCC[C@H](CCc2ccc3ncccc3c2)O1	-18.3% (active)	3.05% (active)	6.22% (active)	-0.158% (active)	-23.9% (active)	5.12% (active)	–	7.39% (active)	-35.7% (active)	-36.4% (active)
O=S(=O)(NCCNc1nccc(-c2c(-c3cccc(O)c3)nc3occn23)n1)c1ccc(C(F)(F)F)cc1	93.7%	105%	102%	93.9%	137%	84.4%	–	106%	111%	–
COc1cc(C2C3=C(COC3=O)N(CCO)c3cc4c(cc32)OCO4)cc(OC)c1OC (stereo not given)	24.7%	35.2%	16.8%	45.8%	54.4%	40.1%	–	–	–	-19.6% (active)
COc1ccccc1/C(C)=N/NC(=O)CSc1nc2ccccc2c(=O)n1Cc1ccc(S(N)(=O)=O)cc1	106%	85.6%	102%	77.3%	96.1%	105%	–	94.5%	97%	–
O=C(c1ccccc1)N1N=C(c2ccc(-n3ccc(C(F)(F)F)n3)c(F)c2)CC1c1ccc[nH]1 (stereo not given)	102%	100%	101%	90.4%	99.2%	110%	–	105%	–	–
O=C(C[n+]1cccc2ccccc21)c1ccc(O)c(O)c1	90.8%	76.8%	72.4%	50.6%	39%	23.7%	–	-13.8% (active)	6.56% (active)	88.4%
Nc1c(C(=O)Nc2ccnc3ccccc23)sc2nc3c(cc12)CN(Cc1ccccc1)CC3	101%	66.1%	74.6%	62.2%	102%	68.4%	–	26.1%	18.2%	–
O=C(C1CCC1)N1N=C(c2ccc(-n3ccc(C(F)(F)F)n3)cc2)CC1c1ccc[nH]1 (stereo not given)	101%	90.4%	98.3%	94.4%	89.1%	102%	–	89.9%	74.8%	–
CN1[C@@H]2CC[C@H]1/C(=C\c1ccccc1)C(=O)/C2=C/c1ccccc1	60.7%	69.4%	36.8%	55.4%	74.9%	42%	–	16.1%	–	71.7%
CCC(CC)NCC(C)(C)O	110%	102%	97.9%	88.2%	109%	102%	–	100%	103%	–
COC(=O)C1=C(C(=O)ON)[C@@H]2C=C[C@@]1([C@@H](Cc1ccccc1)Nc1ccccc1)O2	94%	97.7%	81.5%	71.1%	-23.4% (active)	-95.5% (active)	–	-13.5% (active)	7.55% (active)	–
COc1cc2c(c(OC)c1OC)CCC(c1cccc(NC(=O)c3cccc(Br)c3)c1)O2 (stereo not given)	103%	84.6%	87.6%	79%	91.8%	94.2%	–	88%	74.3%	–
